Screening data (PubChem)
Shown are actives, neighbours in structure and some others; about 3.3% of the full set was active somewhere.
PfM18AAP inh-1 = PfM18AAP inhibitors, malaria aminopeptidase, primary screen, biochemical, QFRET, recombinant enzyme; hit rate 1.2% among 290,000; AID 1822, 2009; H-Glu-NHMec fluorogenic cleavage; inhibition, % at 7.35 µM; M18 aspartyl aminopeptidase (Plasmodium falciparum 3D7);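 active = inhibition above the campaign mean inhibition over all tested compounds plus 3 SD, cut at about 28% in these data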;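 also: 0% = plate median of test compound wells and 100% = 2 mM ZnCl2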
PfGluPho inh = PfG6PD enzyme inhibitors, primary screen, biochemical, fluorescence intensity, uHTS; glucose-6-phosphate dehydrogenase-6-phosphogluconolactonase (Plasmodium falciparum 3D7); PfGluPho enzyme, NADPH resazurin-diaphorase fluorescence; inhibition, % at 20 µM; hit rate 0.78% among 350,000; AID 504690, 2011;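 active = inhibition reaching at least a set limit at 20 µM in the primary screen, cut at about 59% in these data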;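 also: 0% = DMSO wells with substrate and 100% = DMSO wells lacking glucose-6-phosphate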
UHRF1 binding = UHRF1 methylated DNA binding inhibitors, primary screen, counter-screen for MBD2 inhibitor project, biochemical, TR-FRET, human UHRF1, single concentration. E3 ubiquitin-protein ligase UHRF1 (Homo sapiens), Q96T88. UHRF1 binding to methylated oligo. inhibition, % at 4.4 µM. hit rate 0.75% among 370,000; in the data active = inhibition above about 21%;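 also: UHRF1 SRA domain binding a hemimethylated CpG hairpin DNA probe; 0% = median of test compound wells and 100% = reference inhibitor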
MBD2 inh = inhibitors of MBD2 binding to methylated DNA, primary screen, biochemical, TR-FRET, DNA-binding domain, human | Methyl-CpG-binding domain protein 2 (Homo sapiens), Q9UBB5 | MBD2 binding to methylated oligonucleotide | inhibition, % at 4.4 µM | hit rate 0.31% among 370,000; in the data active = inhibition above about 13%
PRMT1 FP inh = PRMT1 methyltransferase inhibitors, primary screen, biochemical, fluorescence polarization; Protein arginine N-methyltransferase 1 (Homo sapiens), Q99873; recombinant PRMT1, activity-based probe fluorescence polarization; inhibition, % at 2.79 µM; hit rate 1.3% among 370,000; AID 652257, 2013;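 active = inhibition above about 21% made by adding two undisclosed values, limit read from the data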
PfM18AAP inh-2 = PfM18AAP inhibitors, malaria aminopeptidase, confirmation, biochemical, QFRET, recombinant enzyme, triplicate | H-Glu-NHMec fluorogenic cleavage | hit rate 28% among 2,400 | inhibition, % at 7.35 µM | shares compounds with PfM18AAP inh-1;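 active = mean inhibition over replicate wells above the hit cutoff set for the earlier primary screen, cut at about 29% in these data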;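 also: 0% = median of test compound wells and 100% = 2 mM ZnCl2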
CTSL1 confirm = cathepsin L1 inhibitors, retest, confirmation, counter-screen for PFM18AAP inhibitor project, biochemical, QFRET, triplicate. shares compounds with PfM18AAP inh-1. 2,400 tested, under 10 active. purified cathepsin L1, Z-Leu-Arg-MCA fluorescence. AID 2178, 2009. inhibition, % at 5.96 µM;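 active = average inhibition across replicates above the hit cutoff set in the earlier primary screen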;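 also: 0% = median of test compound wells and 100% = Z-Phe-Ala-diazomethylketone 1 µM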
* marks the source's active call; other numbers are inactive results; x = no result given.

SMILES | PfM18AAP inh-1 | PfGluPho inh | UHRF1 binding | MBD2 inh | PRMT1 FP inh | PfM18AAP inh-2 | CTSL1 confirm
S=c1nc(C2COc3ccccc3O2)[nH][nH]1 (stereo not drawn) | 35* | 13 | 2 | 2 | 16 | 26 | 2
O=C1C2Sc3[nH]c(=O)sc3C(c3ccccc3)C2C(=O)N1c1ccc(Cl)cc1 (stereo not drawn) | 36* | -29 | -5 | -7 | 10 | -15 | -4
COc1ccc(/C=C/C(=O)Nn2cnnc2)cc1 | 80* | 2 | 0 | 4 | 0 | 71* | 4
O=C(Oc1ccc(Br)cc1C(=S)N1CCOCC1)c1ccc(F)cc1 | 32* | 53 | x | x | x | -18 | 10
CSc1ncccc1C(=O)NNc1cc(Cl)ccc1Cl | 33* | 37 | x | x | x | -1 | 0
N#CCCCc1cn(-c2ccc(-c3noc4c3C(=O)N(CC(=O)N3CCOCC3)CC4)cc2)nn1 | x | x | 4 | 2 | -8 | x | x
COc1ccc(NS(=O)(=O)c2cccc(C(=O)NCC3(N4CCOCC4)CCCCC3)c2)cc1 | 5 | 0 | 3 | 5 | 0 | x | x
COc1cc(/C=C2/C(=O)N(c3ccc(C(=O)O)cc3)N=C2C)cc(OC)c1O | 50* | 45 | 2 | -8 | 5 | 29* | -2
CC1=NN(c2ccccc2)C(=O)/C1=C\c1cn(-c2ccccc2)nc1C | -2 | -3 | 6 | -2 | -1 | x | x
O=C(NC1CCCCC1)C(c1ccc(O)c(O)c1)N(C(=O)Cn1nnc2ccccc21)c1cccc(O)c1 (stereo not drawn) | 86* | -5 | 3 | 1 | 4 | 83* | -2
O=c1cc(-c2ccc(O)cc2)oc2cc(O)c(C3OC(CO)C(O)C(O)C3O)c(O)c12 (stereo not drawn) | 44* | 0 | -5 | -5 | -1 | 4 | 3
NS(=O)(=O)c1ccc(NC(=S)NCCc2ccccc2)cc1 | 41* | 53 | 1 | -2 | 14 | 7 | 4
COc1ccc(OC)c(-c2c3cc(O)c(=O)cc-3oc3cc(O)c(O)cc23)c1 | 45* | 37 | x | x | x | 26 | 4
O=C(C1CC1)N1CCN(c2ccc(O)cc2)CC1 | 43* | 41 | 0 | 5 | 7 | -32 | -2
O=[N+]([O-])c1cc(C=Nc2cccc3c(O)cccc23)ccc1Cl | 39* | x | x | x | x | -29 | -2
Cc1nc2ccccn2c1-c1csc(Nc2cccc(O)c2)n1 | 38* | 42 | 2 | 0 | 3 | 23 | 5
O=C(Nn1cnnc1)c1cc2cc(Br)ccc2oc1=O | 34* | -9 | 4 | 2 | 2 | 25 | 3
NS(=O)(=O)c1ccc(NS(=O)(=O)c2cccs2)cc1 | 4 | 1 | 3 | 3 | 2 | x | x
COc1ccc(CN2C/C(=C/C3=CCCCC3)N(C(=O)OCc3ccccc3)C2=N)c(OC)c1 | x | x | -3 | -3 | -1 | x | x
Cc1ccc(S(=O)(=O)Nc2ccc(O)c3ncccc23)cc1 | 40* | 22 | -7 | -9 | 0 | 7 | -1
O=C(Cn1ccccc1=S)c1ccc(Cl)c(Cl)c1 | x | 9 | 0 | -1 | -1 | x | x
CCc1ccc(N2C(=O)C3ON(c4ccccc4)C(c4ccco4)C3C2=O)cc1 (stereo not drawn) | 5 | 4 | 1 | 4 | 8 | x | x
COC(=O)[C@@]12CCCCC3=C1N(CCC3)C(=O)[C@H]2CC(=O)N1CCCCC1 | x | x | 3 | 3 | -1 | x | x
Cc1oc(-c2ccc(F)cc2)cc1-c1nn2c(-c3ccco3)nnc2s1 | 6 | x | 0 | 0 | 10 | x | x
c1ccc2c(C3=NNC(=NC4CCCCC4)SC3)c[nH]c2c1 | -7 | 47 | -3 | -2 | 4 | x | x
CCOC(=O)Cc1csc(NC(=O)CSc2nnc(-c3ccc(NS(=O)(=O)CC)cc3)o2)n1 | 39* | -9 | -3 | 3 | -2 | -13 | 4
